# PubChem BioAssay (EPA / NIEHS)
# The source made the active and inactive calls. How the source made its calls: active means hit-call score of the fitted dose curve at least 0.9, where 1 is the maximum; inactive means score below 0.9.
# Legend:
# Conditions in all cases: mRNA level, 48 h; actives raise or lower the signal
# [1] = read-out: Cytochrome P450 (CYP1A1), CYP1A1 (gene 1543); assay: LTEA_HepaRG_CYP1A1: Life Technologies and Expression Analysis (LTEA) Assay for Cytochrome P450 (CYP1A1) using HepaRG (AID 2283454)
# Procedure, shortened: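 Differentiated human HepaRG cells, after 48 h plating, exposed in duplicate for 48 h in serum-free induction medium to 8 half-log concentrations up to 100 uM in 0.5% DMSO. CYP1A1 mRNA by qRT-PCR, normalized to ACTB/GAPDH/POLR2A; bidirectional fit versus DMSO.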
# [2] = read-out: CFLAR gene, CFLAR (gene 8837); assay: LTEA_HepaRG_CFLAR: Life Technologies and Expression Analysis (LTEA) Assay for CFLAR gene using HepaRG (AID 2283455)
# Procedure, shortened: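 HepaRG cells were plated for 48 h, switched to serum-free induction medium, then exposed in duplicate for 48 h to 8 concentrations (top 100 uM, half-log steps, 0.5% DMSO). CFLAR mRNA was measured by qRT-PCR, normalized to ACTB, GAPDH and POLR2A.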
# [3] = read-out: growth arrest and DNA damage 45 (GADD45A), GADD45A (gene 1647); assay: LTEA_HepaRG_GADD45A: Life Technologies and Expression Analysis (LTEA) Assay for growth arrest and DNA damage 45 (GADD45A) using HepaRG (AID 2283458)
# Procedure, shortened: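 Human HepaRG liver cells are treated in duplicate for 48 h with chemicals in 0.5% DMSO, highest concentration 100 uM. Expression is read by qRT-PCR and analyzed in both directions against vehicle.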
# [4] = read-out: ABC Transporter (ABCB1), ABCB1 (gene 5243); assay: LTEA_HepaRG_ABCB1: Life Technologies and Expression Analysis (LTEA) Assay for ABC Transporter (ABCB1) using HepaRG (AID 2283460)
# Procedure, shortened: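 Differentiated human HepaRG cells, plated 48 h then switched to serum-free induction medium, were exposed in duplicate to eight half-log concentrations up to 100 uM in 0.5% DMSO for 48 h. ABCB1 mRNA was measured by TaqMan qRT-PCR, normalized to ACTB/GAPDH/POLR2A.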
# [5] = read-out: growth arrest and DNA damage 45 (GADD45B), GADD45B (gene 4616); assay: LTEA_HepaRG_GADD45B: Life Technologies and Expression Analysis (LTEA) Assay for growth arrest and DNA damage 45 (GADD45B) using HepaRG (AID 2283461)
# Procedure, shortened: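 Differentiated human HepaRG cells in serum-free induction medium exposed 48 h in duplicate to eight concentrations, top 100 uM, half-log steps, 0.5% DMSO. GADD45B mRNA by TaqMan qRT-PCR, normalized to ACTB, GAPDH, POLR2A; bidirectional fit versus DMSO.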
# [6] = read-out: ABC Transporter (ABCC3), ABCC3 (gene 8714); assay: LTEA_HepaRG_ABCC3: Life Technologies and Expression Analysis (LTEA) Assay for ABC Transporter (ABCC3) using HepaRG (AID 2283462)
# Procedure, shortened: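 Differentiated human HepaRG cells exposed 48 h in serum-free induction medium, 0.5% DMSO vehicle, 8-point half-log series to 100 uM in duplicate. ABCC3 mRNA by qRT-PCR, normalised to ACTB, GAPDH, POLR2A; bidirectional fit vs DMSO.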
# [7] = read-out: ABC Transporter (ABCB11), ABCB11 (gene 8647); assay: LTEA_HepaRG_ABCB11: Life Technologies and Expression Analysis (LTEA) Assay for ABC Transporter (ABCB11) using HepaRG (AID 2283463)
# Procedure, shortened: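 Differentiated human HepaRG cells were exposed for 48 h in serum-free induction medium to eight half-log concentrations up to 100 uM in 0.5% DMSO. ABCB11 mRNA was quantified by qRT-PCR, normalized to ACTB, GAPDH and POLR2A, and fitted bidirectionally versus DMSO.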
# [8] = read-out: ABC Transporter (ABCC2), ABCC2 (gene 1244); assay: LTEA_HepaRG_ABCC2: Life Technologies and Expression Analysis (LTEA) Assay for ABC Transporter (ABCC2) using HepaRG (AID 2283464)
# Procedure, shortened: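 Differentiated HepaRG cells in serum-free induction medium exposed 48 h to eight half-log concentrations up to 100 uM, 0.5% DMSO, in duplicate. ABCC2 mRNA measured by qRT-PCR (TaqMan, Fluidigm), normalized to ACTB, GAPDH and POLR2A. Fitted in both directions against DMSO.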
# [9] = read-out: Broad substrate specificity ATP-binding cassette transporter ABCG2 (Homo sapiens) (UniProt Q9UNQ0); assay: LTEA_HepaRG_ABCG2: Life Technologies and Expression Analysis (LTEA) Assay for ABC Transporter (ABCG2) using HepaRG (AID 2283465)
# Procedure, shortened: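 Differentiated HepaRG cells in serum-free induction medium were exposed for 48 h, in duplicate, to eight half-log concentrations up to 100 uM in 0.5% DMSO. ABCG2 mRNA was measured by TaqMan qRT-PCR, normalized to ACTB, GAPDH and POLR2A, and fitted bidirectionally versus DMSO.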
# [10] = read-out: ATP-citrate lyase (ACLY), ACLY (gene 47); assay: LTEA_HepaRG_ACLY: Life Technologies and Expression Analysis (LTEA) Assay for ATP-citrate lyase (ACLY) using HepaRG (AID 2283466)
# Procedure, shortened: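 Differentiated human HepaRG cells in serum-free induction medium exposed 48 h, in duplicate, to eight half-log concentrations from 100 uM top in 0.5% DMSO; ACLY mRNA measured by qRT-PCR, normalized to ACTB, GAPDH, POLR2A, fitted bidirectionally versus DMSO.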
# [11] = read-out: Peroxisomal acyl-coenzyme A oxidase 1 (ACOX1) gene, ACOX1 (gene 51); assay: LTEA_HepaRG_ACOX1: Life Technologies and Expression Analysis (LTEA) Assay for Peroxisomal acyl-coenzyme A oxidase 1 (ACOX1) gene using HepaRG (AID 2283467)
# Procedure, shortened: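 Differentiated human HepaRG cells were exposed in duplicate for 48 h in serum-free induction medium to eight half-log concentrations up to 100 uM in 0.5% DMSO. ACOX1 mRNA was then quantified by TaqMan qRT-PCR, normalized to ACTB, GAPDH and POLR2A.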
# [12] = read-out: Alkaline Phosphatase, Placental (ALPP) gene, ALPP (gene 250); assay: LTEA_HepaRG_ALPP: Life Technologies and Expression Analysis (LTEA) Assay for Alkaline Phosphatase, Placental (ALPP) gene using HepaRG (AID 2283468)
# Procedure, shortened: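 HepaRG cells plated 48 h, then exposed in duplicate for 48 h in serum-free induction medium to 8-point half-log series from 100 uM in 0.5% DMSO. ALPP mRNA by TaqMan qRT-PCR, normalized to ACTB/GAPDH/POLR2A; bidirectional fit versus DMSO.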
# [13] = read-out: Bcl-2 (BAD) gene, BAD (gene 572); assay: LTEA_HepaRG_BAD: Life Technologies and Expression Analysis (LTEA) Assay for Bcl-2 (BAD) gene using HepaRG (AID 2283469)
# Procedure, shortened: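 Differentiated human HepaRG cells in serum-free induction medium were exposed in duplicate for 48 h to eight concentrations (top 100 uM, half-log steps, 0.5% DMSO). BAD mRNA was quantified by qRT-PCR normalised to ACTB, GAPDH and POLR2A, with bidirectional fitting versus DMSO.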
# [14] = read-out: Bcl-2 (BAX) gene, BAX (gene 581); assay: LTEA_HepaRG_BAX: Life Technologies and Expression Analysis (LTEA) Assay for Bcl-2 (BAX) gene using HepaRG (AID 2283470)
# Procedure, shortened: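 Concentration-response endpoint fitted in both directions relative to 0.5% DMSO vehicle. Human HepaRG cultures receive test chemicals for 48 h at up to 100 uM; BAX mRNA is quantified by qRT-PCR against housekeeping genes.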
# [15] = read-out: adenosine kinase (ADK) gene, ADK (gene 132); assay: LTEA_HepaRG_ADK: Life Technologies and Expression Analysis (LTEA) Assay for adenosine kinase (ADK) gene using HepaRG (AID 2283471)
# Procedure, shortened: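 ADK expression quantified by qRT-PCR, normalised to three housekeeping genes, after 48 h exposure of HepaRG cells to eight concentrations (top 100 uM, half-log steps, duplicate, 0.5% DMSO). Up- or down-regulation fitted relative to vehicle.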
# [16] = read-out: Alpha-fetoprotein (AFP) gene, AFP (gene 174); assay: LTEA_HepaRG_AFP: Life Technologies and Expression Analysis (LTEA) Assay for Alpha-fetoprotein (AFP) gene using HepaRG (AID 2283472)
# Procedure, shortened: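 After a 48 h plating period, cells are moved to serum-free induction medium and dosed in duplicate (100 uM maximum, half-log dilutions, 0.5% DMSO) for another 48 h. Total RNA goes to TaqMan qRT-PCR; AFP signal is housekeeping-normalized.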
# [17] = read-out: BCL2L11 (gene 10018); assay: LTEA_HepaRG_BCL2L11: Life Technologies and Expression Analysis (LTEA) Assay for Bcl-2 (BCL2L11) gene using HepaRG (AID 2283473)
# Procedure, shortened: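 Differentiated human HepaRG cells were exposed 48 h in serum-free induction medium to eight half-log concentrations up to 100 uM in 0.5% DMSO, in duplicate. BCL2L11 mRNA was quantified by TaqMan qRT-PCR, normalized to ACTB, GAPDH and POLR2A; induction or repression fitted versus DMSO.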
# Sequence of Broad substrate specificity ATP-binding cassette transporter ABCG2 (Homo sapiens) (Q9UNQ0 whole entry, looked up): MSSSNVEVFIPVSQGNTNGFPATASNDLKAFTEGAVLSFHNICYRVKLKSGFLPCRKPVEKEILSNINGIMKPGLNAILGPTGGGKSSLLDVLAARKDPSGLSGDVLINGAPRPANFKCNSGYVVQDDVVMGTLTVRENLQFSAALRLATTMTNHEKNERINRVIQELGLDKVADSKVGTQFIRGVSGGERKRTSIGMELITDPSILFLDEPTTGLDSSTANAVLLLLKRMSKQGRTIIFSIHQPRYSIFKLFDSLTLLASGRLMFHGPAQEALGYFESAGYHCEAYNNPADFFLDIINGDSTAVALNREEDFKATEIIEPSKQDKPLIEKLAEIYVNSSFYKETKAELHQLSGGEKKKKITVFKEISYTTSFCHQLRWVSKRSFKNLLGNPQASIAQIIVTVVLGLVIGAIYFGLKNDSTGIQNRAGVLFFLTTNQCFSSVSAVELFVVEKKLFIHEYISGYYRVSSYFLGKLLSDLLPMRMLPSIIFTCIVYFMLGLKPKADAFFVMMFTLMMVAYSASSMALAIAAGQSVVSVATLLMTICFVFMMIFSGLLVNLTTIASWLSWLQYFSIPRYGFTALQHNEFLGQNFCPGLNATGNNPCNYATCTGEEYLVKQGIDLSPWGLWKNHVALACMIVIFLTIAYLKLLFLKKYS
smiles,measurement,setting,value
N#Cc1nn(-c2c(Cl)cc(C(F)(F)F)cc2Cl)c(N)c1S(=O)C(F)(F)F (centres undefined),AC50,[1],14.9 µM (active)
same,AC50,[2],50.2 µM (active)
same,AC50,[3],74.2 µM (active)
same,AC50,[4],11.4 µM (active)
same,AC50,[5],90.7 µM (active)
same,outcome,[6],inactive
same,AC50,[7],27.8 µM (active)
same,outcome,[8],inactive
same,AC50,[9],23.5 µM (active)
same,outcome,[10],inactive
same,AC50,[11],50.2 µM (active)
same,AC50,[12],11.5 µM (active)
same,outcome,[13],inactive
same,AC50,[14],32.6 µM (active)
same,outcome,[15],inactive
same,AC50,[16],15.9 µM (active)
same,outcome,[17],inactive
COc1ccc(C(c2ccc(OC)cc2)C(Cl)(Cl)Cl)cc1,AC50,[1],22.6 µM (active)
same,outcome,[2],inactive
same,outcome,[3],inactive
same,outcome,[4],inactive
same,AC50,[5],61.8 µM (active)
same,AC50,[6],77 µM (active)
same,AC50,[7],86.7 µM (active)
same,AC50,[8],14.1 µM (active)
same,outcome,[9],inactive
same,outcome,[11],inactive
same,outcome,[13],inactive
same,outcome,[14],inactive
same,outcome,[15],inactive
same,AC50,[16],78.4 µM (active)
same,outcome,[17],inactive
C=CC1(C)OC(=O)N(c2cc(Cl)cc(Cl)c2)C1=O (centres undefined),AC50,[1],24.6 µM (active)
same,outcome,[2],inactive
same,outcome,[3],inactive
same,AC50,[4],9.71 µM (active)
same,outcome,[5],inactive
same,outcome,[6],inactive
same,AC50,[7],38.3 µM (active)
same,outcome,[8],inactive
same,AC50,[9],11.1 µM (active)
same,outcome,[10],inactive
same,outcome,[11],inactive
same,outcome,[12],inactive
same,outcome,[13],inactive
same,outcome,[14],inactive
same,outcome,[15],inactive
same,outcome,[16],inactive
same,outcome,[17],inactive
